Our source for the AC50 and outcome values is PubChem BioAssay (EPA / NIEHS).

For orientation: AC50 means the midpoint of the concentration-response curve, whichever way the signal moves.

Holding throughout (conditions): actives raise or lower the signal
Assay [1] in a line: CEETOX_H295R_11DCORT: CeeTox H295R High-throughput Steroidogenesis Assay for 11-Deoxycortisol (11DCORT) (AID 2283432).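 As to AC50: 11-deoxycortisol secreted into the medium measured by LC-MS/MS.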 The gist of the method: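 Human adrenal H295R cells were prestimulated with 10 uM forskolin for 48 h, then exposed to test chemical (0.1% DMSO final) for 48 h. Medium 11-deoxycortisol was quantified by MTBE extraction and HPLC-MS/MS; bidirectional fitting relative to DMSO.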

A short description of assay [2]: CEETOX_H295R_OHPREG: CeeTox H295R High-throughput Steroidogenesis Assay for OH-Pregnenolone (OHPREG) (AID 2283434). The gist of the method: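 Hormone levels in spent medium were measured by tandem mass spectrometry following liquid-liquid extraction. Cells (H295R) had been forskolin-stimulated (10 uM, 48 h) before a 48 h chemical exposure at 0.1% DMSO, with activity fitted in both directions against DMSO.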

A short description of assay [3]: CEETOX_H295R_OHPROG: CeeTox H295R High-throughput Steroidogenesis Assay for OH-Progesterone (OHPROG) (AID 2283435).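 As to AC50: 17alpha-hydroxyprogesterone secreted into medium measured by HPLC-MS/MS.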 In outline:
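H295R, 10 uM forskolin prestim 48 h; cmpd in 0.1% DMSO 48 h; medium MTBE-extracted, HPLC-MS/MS for OH-progesterone; 7-pt std curve; bidirectional fit vs DMSO; MTT viability, chemicals diluted until viability >/=70%.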

Assay [4] is described as follows: CEETOX_H295R_CORTIC: CeeTox H295R High-throughput Steroidogenesis Assay for Corticosterone (CORTIC) (AID 2283437).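 Also: corticosterone secreted into medium quantified by mass spectrometry.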 In outline:
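Corticosterone secreted into medium is measured by reverse-phase HPLC with tandem MS following liquid-liquid extraction. Cells are forskolin-stimulated (10 uM, 48 h) before 48 h test exposure; activity fitted in both directions against DMSO.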

Assay [5] is described as follows: CEETOX_H295R_CORTISOL: CeeTox H295R High-throughput Steroidogenesis Assay for Cortisol (AID 2283438).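 Also: cortisol secreted into medium quantified by LC-MS/MS.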 The gist of the method: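 Forskolin 10 uM 48 h prestim → test cmpd in DMSO (0.1% final) 48 h → medium MTBE-extracted → LC-MS/MS cortisol vs 7-pt std curve. Gain/loss of signal fitted vs DMSO. MTT viability in same wells.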
Assay [6] can be described thus: CEETOX_H295R_DOC: CeeTox H295R High-throughput Steroidogenesis Assay for DOC (AID 2283439). In outline:
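Readout: 11-deoxycorticosterone in culture medium by reverse-phase C18 HPLC with ESI+ tandem MS after MTBE extraction. Cells: H295R, forskolin-primed (10 uM, 48 h), chemical-treated 48 h; DMSO 0.1% final. Activity fitted bidirectionally versus DMSO.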

Assay [7] is described as follows: CEETOX_H295R_PROG: CeeTox H295R High-throughput Steroidogenesis Assay for Progesterone (PROG) (AID 2283442).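 As to AC50: human H295R adrenal cells primed with 10 µM forskolin before dosing.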 The gist of the method:
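Progesterone secreted by human H295R cells was measured by LC-MS/MS following 48 h chemical exposure at 0.1% DMSO, preceded by 48 h forskolin (10 uM) stimulation. Same-well MTT viability; cytotoxic concentrations diluted 10- or 100-fold and retested.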

The nature of assay [8]: CEETOX_H295R_ANDR: CeeTox H295R High-throughput Steroidogenesis Assay for Androstenedione (ANDR) (AID 2283436). The procedure:
CEETOX_H295R is a cell-based, multiplexed-readout assay that uses H295R, a human adrenal gland cell line, with measurements taken at 48 hours after chemical dosing in a 96-well plate.CEETOX_H295R_ANDR is one of 23 assay component(s) measured or calculated from the CEETOX_H295R assay. It is designed to make measurements of hormone induction, a form of inducible reporter, as detected with absorbance signals by HPLC-MS-MS technology.Data from the assay component CEETOX_H295R_ANDR was analyzed into 1 assay endpoint. This assay endpoint, CEETOX_H295R_ANDR, was analyzed with bidirectional fitting relative to DMSO as the negative control and baseline of activity. […] To generalize the intended target to other relatable targets, this assay endpoint is annotated to the steroid hormone intended target family, where the subfamily is androgens.
Cell culture and media preparation procedures were conducted in accordance with OECD Test No. 456 guidelines, with minor modifications. H295R cells (ATCC CRL-2128) were expanded for 5 passages and frozen in batches in liquid nitrogen. Prior to the steroidogenesis assay, H295R cells were thawed and passed at least 4 times. The maximum passage was 10. Cells were maintained in a 1:1 mixture of DMEM/F12 supplemented with 5ml/L ITS+ Premix (BD Bioscience) and 12.5 ml/L Nu-Serum (BD Bioscience). After seeding cells into 96-well plates at 50-60% confluency, cells were allowed to adhere overnight. […] Test chemicals were incubated for 48 hours, then the medium was removed and split into 2 vials containing approximately 75uL each, and stored at -80 C prior to hormone analysis. For steroid quantification, media samples were shipped to OpAns, LLC (Durham, NC) on dry ice, and samples were thawed to room temperature prior to liquid-liquid extraction. Steroid hormones were extracted from media samples using methyl tertbutyl ether (MTBE). An extra derivatization with dansyl chloride was included for estrogen (estrone and estradiol) detection only. Steroid hormones were separated by HPLC, eluted using a reverse phase C18 gradient with electrospray positive ionization, followed by quantification by tandem mass spectrometry (MS/MS). Data were acquired on a MassHunter Workstation Acquisition version B03.01 (Agilent Technologies, Inc.) and processed using MassHunter Quantitative Analysis for QQQ. Accuracy was determined for each hormone analyte from 3 standards to determine upper and lower limits of quantification (ULOQ and LLOQ, respectively) using a 7-point standard curve. Precision and accuracy of the extraction and quantification methods were calculated as the percent relative standard deviation (%RSD) of the spiked standards and percent spiked standard recovered, respectively. […] Test medium was removed following chemical exposure, and cell viability was evaluated in the same wells by MTT. MTT procedures were as follows: after removal of test medium, 500 uL of 0.5 mg/ml of 3-[4,5-dimethylthiazol-2-y]2,5-diphenyltetrazoliumbromide solution was added to the cells. Following a 4-hour incubation at 37 C and 5% CO2 to allow formazan-crystal formation, the MTT solution was removed and blue formazan salt crystals were solubilized using 500uL anhydrous isopropanol with shaking for 20 minutes. Absorbance was read at 570 and 650nm using a Packard Fusion microplate reader. Background correction of absorbance units was used to determine percent change relative to controls. […] When a test chemical reduced cell viability to 20% - 70%, the test chemical was diluted 10-fold and re-evaluated, but if cell viability was <20%, then the test chemical was diluted 100-fold and re-evaluated. Test chemical dilutions were made until cell viability was >/=70%. MTT assays were also conducted for duplicates of all concentrations of chemicals tested in concentration-response studies.

Assay [9] can be described thus: CEETOX_H295R_ESTRADIOL: CeeTox H295R High-throughput Steroidogenesis Assay for Estradiol (AID 2283440).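 Also: estradiol secreted into medium quantified by LC-MS/MS after dansyl derivatisation.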 In outline: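 Estradiol in spent medium measured by LC-MS/MS after dansyl chloride derivatisation. Forskolin-primed (10 uM, 48 h) human adrenal H295R cells received test chemical 48 h at 0.1% DMSO; concentrations lowered until MTT viability >/=70%.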
Assay [10] is described as follows: CEETOX_H295R_ESTRONE: CeeTox H295R High-throughput Steroidogenesis Assay for Estrone (AID 2283441).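 Also: estrone secreted into medium measured by LC-MS/MS after dansyl derivatization.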 In outline:
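H295R cells prestimulated 48 h with 10 uM forskolin, then exposed 48 h to chemicals in 0.1% DMSO final; estrone in medium extracted with MTBE, dansyl-derivatized, quantified by HPLC-MS/MS; bidirectional fitting versus DMSO, viability by MTT.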

The source made the active and inactive calls. The calls were made as follows: active = hit-call score of the fitted dose curve at least 0.9, where 1 is the maximum; inactive = score below 0.9.

Regarding `C#CC1(O)CC[C@H]2[C@@H]3CCC4=CCCC[C@@H]4[C@H]3CC[C@@]21C` (stereo not given in full), the AC50 in [1] was 7.32 µM (active); in assay [3] it was 7.02 µM (active); in assay [5] it was 7.01 µM (active); in [6] it was 2.03 µM (active). In addition, the compound was called inactive in [2], in assay [4] and in assay [7].

As for `CCCCC/C=C\CCC=O`, the outcome in assay [1], in assay [2], in [3], in assay [8], in assay [4] and in assay [5] was inactive. The compound was classed as inactive in assay [6] and in [7].

As to `CCCCCCCCCCCCCOP(=O)(O)O`, the outcome in assay [1], in assay [2], in [3], in [4], in assay [5] and in assay [6] was inactive. Moreover, the result in [9], in assay [10] and in [7] was inactive.

With `COc1ccc2nc(N)sc2c1`, the compound was called inactive in [1], in [2], in assay [8], in assay [4], in assay [5] and in [6]. In addition, the call in assay [9] and in assay [10] was inactive. Further, the AC50 in assay [3] was 7.33 µM (active); in assay [7] it was 22.4 µM (active).

Regarding `CCCCNc1ccc(NCCCC)c2c1C(=O)c1ccccc1C2=O`, the compound was classed as inactive in assay [1], in assay [2], in [8], in assay [4], in assay [5] and in [6]. In addition, the outcome in assay [9] and in assay [10] was inactive. The figures for the AC50 in assay [3] and in assay [7] were 0.164 µM (active) and 0.208 µM (active), respectively.

For the compound `Oc1ccc(Cl)cc1Cc1cc(Cl)ccc1O`, the AC50 in assay [1] is 6.93 µM (active). Moreover, the call in [2], in assay [3], in assay [8], in assay [4], in assay [5] and in assay [6] was inactive. Moreover, the compound was called inactive in assay [9], in assay [10] and in assay [7].

As for `O=C(Nc1ccccc1SSc1ccccc1NC(=O)c1ccccc1)c1ccccc1`, the outcome in assay [1], in [2], in [3], in [4], in assay [5] and in [6] was inactive. In addition, the compound was classed as inactive in assay [9], in [10] and in assay [7].

Turning to `C1=CCCC1`, the compound was classed as inactive in [1], in assay [8], in assay [4], in assay [5] and in [6].

With `O=C(C=Cc1ccccc1)OCc1ccccc1`, the compound was classed as inactive in assay [1], in assay [5], in assay [6], in assay [9] and in assay [10]. Besides, the AC50 is 50 µM (active) in assay [2], 50 µM (active) in assay [3], 36.2 µM (active) in assay [4] and 14.6 µM (active) in assay [7].

Regarding `CO[Si](CCC1CCC2OC2C1)(OC)OC` (stereo not given), the compound was called inactive in assay [1], in assay [2], in [3], in assay [8], in [4] and in assay [5]. Besides, the compound was classed as inactive in [6] and in [7].

With `Cc1ccc(C(C)c2ccc(C)c(C)c2)cc1C`, the result in assay [1], in assay [4], in assay [5], in assay [6], in [9] and in [10] was inactive. In addition, the AC50 was 42.5 µM (active) in [2], 31.9 µM (active) in [3] and 40.9 µM (active) in assay [7].

For the compound `CCOC(=O)Cc1cccc2ccccc12`, the AC50 in assay [1] was 34.3 µM (active); in assay [2], 61.3 µM (active); in assay [3], 40.1 µM (active); in assay [6], 30.8 µM (active); in assay [7], 24.9 µM (active). Besides, the outcome in [4], in assay [5], in assay [9] and in assay [10] was inactive.

Take `COCc1c(C(C)C)nc(C(C)C)c(/C=C/[C@@H](O)C[C@@H](O)CC(=O)O)c1-c1ccc(F)cc1`: the AC50 in assay [1] was 0.0173 µM (active); in assay [2], 0.00141 µM (active); in assay [3] it was 0.0173 µM (active); in [8] it was 0.0224 µM (active); in [4] it was 0.0139 µM (active); in [6], 0.0107 µM (active). Moreover, in assay [7], the AC50 is 0.0067 µM (active). The compound was called inactive in [5], in assay [9] and in assay [10].

As to `C=COCCCC`, the compound was called inactive in [1], in [2], in [3], in assay [8], in assay [4] and in assay [5]. In addition, the outcome in assay [6], in assay [9], in assay [10] and in assay [7] was inactive.

In the case of `S=C(NC1CCCCC1)NC1CCCCC1`, the compound was classed as inactive in assay [1], in [2], in assay [3], in assay [4], in assay [5] and in assay [6]. For the same compound, the outcome in [9], in assay [10] and in assay [7] was inactive.

With `COC(=O)c1c(C)cc(O)c(C)c1O`, the compound was called inactive in assay [2], in assay [9] and in [10]. Further, the results for the AC50 in [3] and in assay [7] were 26.3 µM (active) and 59.5 µM (active), respectively.

On to `CN(C)c1ccc(C(=N)c2ccc(N(C)C)cc2)cc1`, for which the outcome in assay [1], in assay [3], in assay [4], in [6], in assay [9] and in assay [10] was inactive. Besides, the outcome in assay [7] was inactive. Also, in assay [2], the AC50 is 3.27 µM (active).
